The values below come from PubChem BioAssay (EPA / NIEHS).

Test [1] in a line: ATG_CRE_CIS: Attagene CIS-FACTORIAL HepG2 Assay for human cAMP Responsive Element (CRE) binding protein 3 (AID 2282926). The conditions noted are these: HepG2 CRE cis-reporter, Attagene multiplexed mRNA; actives raise or lower the signal. A digest of the protocol: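 HepG2 cells transiently transfected with a multiplexed reporter library (CRE-driven unit among them) were dosed for 24 h. Reporter mRNA was quantified by RT-PCR, fluorescent labelling, HpaI digestion and capillary electrophoresis, with bidirectional fitting against DMSO baseline.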

In test [2] the target is CCAAT/enhancer-binding protein beta (Homo sapiens) (UniProt P17676). As to the kind of experiment: ATG_C_EBP_CIS: Attagene CIS-FACTORIAL HepG2 Assay for human CCAAT/Enhancer Binding Protein (C/EBP) beta (AID 2282927). The conditions noted are these: HepG2 Attagene cis-factorial transcription factor reporter; actives raise or lower the signal. In outline:
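HepG2, transient MRTU transfection, 24 h treatment. RT-PCR plus CE fluorescence; DMSO negative control, bidirectional fit.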

Test [3] can be described thus: ATG_CMV_CIS: Attagene CIS-FACTORIAL HepG2 Assay for human CMV (Internal Marker) (AID 2282928).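 Further: endpoint acts as a background internal control marker rather than a target.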 The conditions noted are these: HepG2 CMV promoter reporter, transcription factor profiling; actives raise or lower the signal. A digest of the protocol:
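HepG2 cells transiently transfected with multiple cis-regulated reporter units; 24 h compound exposure. Reporter mRNA quantified by RT-PCR, 6-FAM primer-extension labeling, HpaI digestion and capillary electrophoresis; bidirectional fitting against DMSO baseline.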

Test [4] can be described thus: ATG_DR4_LXR_CIS: Attagene CIS-FACTORIAL HepG2 Assay for human Liver X Receptor (LXR), DR4 submotif (AID 2282929). The conditions noted are these: HepG2 Attagene DR4 cis-reporter, mRNA transcription; actives raise or lower the signal. In outline: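 HepG2 cells transiently transfected with cis-promoter-driven multiplexed reporter units (DR4 element) were dosed for 24 h. Reporter mRNA was quantified by RT-PCR, fluorescent primer extension, HpaI digestion and capillary electrophoresis; bidirectional fitting versus DMSO baseline.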

In test [5] the target is Aryl hydrocarbon receptor (Homo sapiens) (UniProt P35869). Description: ATG_Ahr_CIS: Attagene CIS-FACTORIAL HepG2 Assay for human Aryl Hydrocarbon Receptor (Ahr) (AID 2282930). The conditions noted are these: HepG2 AhR cis-factorial reporter transcription; actives raise or lower the signal. A digest of the protocol: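 Endogenous factor activity is tracked through cis-promoter reporter units transfected into HepG2 cells. Transcript levels at 24 h are read by fluorescent RT-PCR and capillary electrophoresis, with activity in either direction scored relative to DMSO.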
Sequence of Aryl hydrocarbon receptor (Homo sapiens) (P35869 whole entry, looked up): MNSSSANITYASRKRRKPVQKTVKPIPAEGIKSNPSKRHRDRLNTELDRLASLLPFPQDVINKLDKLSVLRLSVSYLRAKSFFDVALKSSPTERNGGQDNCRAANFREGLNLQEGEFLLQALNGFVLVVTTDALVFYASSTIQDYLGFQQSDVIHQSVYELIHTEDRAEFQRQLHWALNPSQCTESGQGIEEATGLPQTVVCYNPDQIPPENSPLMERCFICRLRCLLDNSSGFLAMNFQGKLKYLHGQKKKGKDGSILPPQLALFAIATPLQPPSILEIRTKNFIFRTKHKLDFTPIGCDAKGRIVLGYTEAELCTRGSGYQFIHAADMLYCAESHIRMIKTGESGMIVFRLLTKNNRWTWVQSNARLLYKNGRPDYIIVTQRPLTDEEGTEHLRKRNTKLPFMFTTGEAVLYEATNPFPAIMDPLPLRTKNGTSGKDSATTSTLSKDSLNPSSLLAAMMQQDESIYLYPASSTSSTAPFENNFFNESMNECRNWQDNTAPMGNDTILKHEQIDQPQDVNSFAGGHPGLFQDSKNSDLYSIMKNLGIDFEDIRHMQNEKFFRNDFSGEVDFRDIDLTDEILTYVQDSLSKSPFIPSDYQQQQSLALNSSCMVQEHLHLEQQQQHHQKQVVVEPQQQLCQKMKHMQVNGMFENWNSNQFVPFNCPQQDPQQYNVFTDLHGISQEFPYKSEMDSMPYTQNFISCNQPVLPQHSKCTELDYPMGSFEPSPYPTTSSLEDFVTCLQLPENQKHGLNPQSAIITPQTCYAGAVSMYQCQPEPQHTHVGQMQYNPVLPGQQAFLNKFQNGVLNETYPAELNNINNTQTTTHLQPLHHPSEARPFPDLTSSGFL

Test [6] is described as follows: ATG_AP_1_CIS: Attagene CIS-FACTORIAL HepG2 Assay for human Activator Protein 1 (AP-1) (AID 2282931). As to conditions: HepG2 Attagene cis-factorial AP-1 reporter mRNA; actives raise or lower the signal. In outline:
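HepG2 cells transiently transfected with cis-element-driven multiplex reporter units; 24 h compound exposure. Reporter mRNA quantified by RT-PCR, FAM-labelled fragments resolved by capillary electrophoresis; bidirectional fit versus DMSO baseline.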

Test [7] in a line: ATG_AP_2_CIS: Attagene CIS-FACTORIAL HepG2 Assay for human Activator Protein 2 (AP-2) (AID 2282932). The conditions noted are these: HepG2 AP-2 cis-reporter, Attagene transcription factor profiling; actives raise or lower the signal. In outline:
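Multiplexed mRNA reporter assay in HepG2: cis-regulated units report endogenous factor activity after 24 h treatment. Fluorescence from capillary electrophoresis of RT-PCR products gives the signal, with DMSO as baseline.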

Test [8] is described as follows: ATG_BRE_CIS: Attagene CIS-FACTORIAL HepG2 Assay for human Bone Morphogenetic Protein (BMP) Response Element (BRE) (AID 2282933). The conditions noted are these: HepG2 BMP response element reporter, Attagene transcription factor profiling; actives raise or lower the signal. In outline:
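Endogenous transcription factor activity at a BMP response element was monitored in transfected HepG2 cells 24 h after dosing. Fluorescent RT-PCR products were resolved by capillary electrophoresis, and activity was fitted in both directions versus DMSO.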

Test [9] deals with Retinoic acid receptor alpha (Homo sapiens) (UniProt P10276). Description: ATG_DR5_RAR_CIS: Attagene CIS-FACTORIAL HepG2 Assay for human Retinoic Acid Receptor Alpha (RARE), DR5 submotif (AID 2282934). As to conditions: HepG2 Attagene cis-factorial RARE DR5 reporter, mRNA; actives raise or lower the signal. In outline:
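After 24 h of chemical exposure, transiently transfected HepG2 cells were lysed for total RNA; the DR5-regulated reporter transcript was quantified via RT-PCR and capillary electrophoresis, with activity fitted bidirectionally against DMSO.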

Test [10] has as its target Transcription factor E2F1 (Homo sapiens) (UniProt Q01094). Description: ATG_E2F_CIS: Attagene CIS-FACTORIAL HepG2 Assay for human E2F Transcription Factor 1 (AID 2282935). As to conditions: HepG2 Attagene cis-reporter, E2F reporter RNA transcripts; actives raise or lower the signal. In outline:
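Measures reporter transcript levels via RT-PCR with capillary electrophoresis detection in HepG2 cells harboring cis-regulated reporter units; 24 h post-dose; bidirectional curve fitting with DMSO as baseline.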

Test [11] can be described thus: ATG_E_Box_CIS: Attagene CIS-FACTORIAL HepG2 Assay for human Enhancer Box (E-box) (AID 2282936). As to conditions: HepG2 E-box cis-reporter transcription, actives raise or lower the signal. A digest of the protocol:
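First, HepG2 cells receive multiple cis-regulated reporter constructs by transient transfection. Next, chemicals are applied for 24 h. Finally, reporter mRNA is quantified via RT-PCR and capillary electrophoresis, with DMSO as baseline.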

The nature of test [12]: ATG_M_61_CIS: Attagene CIS-FACTORIAL HepG2 Assay for M61 Transcription Factor (Internal Marker) (AID 2282937). As to conditions: HepG2 Attagene CIS-FACTORIAL M61 internal marker reporter; actives raise or lower the signal. A digest of the protocol: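 HepG2 cells transiently transfected with cis-element-driven multiple reporter transcription units, dosed for 24 h. Reporter mRNA measured by RT-PCR, 6-FAM primer-extension labelling, HpaI digestion and capillary electrophoresis; bidirectional fit versus DMSO baseline.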

Test [13] in a line: ATG_EGR_CIS: Attagene CIS-FACTORIAL HepG2 Assay for human Early Growth Response 1 (EGR1) (AID 2282938). The conditions noted are these: HepG2 Attagene CIS-FACTORIAL EGR reporter mRNA; actives raise or lower the signal. A digest of the protocol:
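HepG2 cells transiently transfected with cis-promoter-driven multiplexed reporter transcription units; reporter mRNA measured 24 h after compound dosing by RT-PCR, 6-FAM primer extension, HpaI digestion and capillary electrophoresis. Bidirectional fit versus DMSO baseline.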

A short description of test [14]: ATG_M_19_CIS: Attagene CIS-FACTORIAL HepG2 Assay for M19 Transcription Factor (Internal Marker) (AID 2282939). The conditions noted are these: HepG2 Attagene CIS-FACTORIAL M19 internal marker reporter; actives raise or lower the signal. A digest of the protocol: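 Background-control endpoint from a multiplexed HepG2 reporter panel. Cells carrying cis-regulated reporter constructs are treated 24 h, then reporter transcripts are amplified, fluorescently labelled and sized by capillary electrophoresis. DMSO defines baseline.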

The nature of test [15]: ATG_ERE_CIS: Attagene CIS-FACTORIAL HepG2 Assay for Estrogen Response Element (ERE) (AID 2282940). As to conditions: HepG2 ERE cis-reporter, Attagene RNA transcript; actives raise or lower the signal. A digest of the protocol: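 Cells used were human hepatoma HepG2, transfected with multiple reporter transcription units under cis-regulatory promoters. Reporter mRNA, read 24 h post-dosing via fluorescent RT-PCR products on capillary electrophoresis, was fitted bidirectionally relative to DMSO.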

Test [16] is described as follows: ATG_Ets_CIS: Attagene CIS-FACTORIAL HepG2 Assay for human Erythroblast Transformation Specific (ETS) (AID 2282941). As to conditions: HepG2 ETS cis-reporter transcription, actives raise or lower the signal. In outline:
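HepG2 cells transiently transfected with cis-promoter reporter transcription units were dosed for 24 h; reporter mRNA was measured by RT-PCR, 6-FAM primer extension, HpaI digestion and capillary electrophoresis, with bidirectional fitting against DMSO baseline.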

Test [17] concerns the target Hepatocyte nuclear factor 3-beta (Homo sapiens) (UniProt Q9Y261). Description: ATG_FoxA2_CIS: Attagene CIS-FACTORIAL HepG2 Assay for human Forkhead box A2 (FOXA2) (AID 2282942). The conditions noted are these: HepG2 cis-reporter transcription factor activity, 24 h; actives raise or lower the signal. In outline:
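HepG2 cells transiently transfected with multiple cis-regulated reporter transcription units, dosed for 24 h. Reporter mRNA measured by RT-PCR, 6-FAM labelling, HpaI digestion and capillary electrophoresis; bidirectional fitting against DMSO baseline.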

Test [18] in a line: ATG_FoxO_CIS: Attagene CIS-FACTORIAL HepG2 Assay for human Forkhead box O (FoxO) (AID 2282943). As to conditions: HepG2 Attagene cis-reporter, FoxO element, mRNA; actives raise or lower the signal. A digest of the protocol: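 Transfected HepG2 reporter cells exposed to test chemical for 24 h; reporter RNA measured by reverse transcription, PCR and fluorescent capillary electrophoresis; curves fitted for increases and decreases against DMSO.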

The nature of test [19]: ATG_GATA_CIS: Attagene CIS-FACTORIAL HepG2 Assay for human GATA Binding Protein (AID 2282944). As to conditions: HepG2 GATA cis-element reporter, Attagene multiplex mRNA; actives raise or lower the signal. In outline:
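Endogenous transcription factor activity was captured through cis-promoter-driven reporters in transfected HepG2 cells. After 24 h exposure, reporter transcripts were quantified by RT-PCR with fluorescent capillary electrophoresis, and responses fitted both directions against DMSO.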

Test [20] can be described thus: ATG_GLI_CIS: Attagene CIS-FACTORIAL HepG2 Assay for human Zinc Finger Protein GLI1 (AID 2282945). As to conditions: HepG2, Attagene cis-factorial reporter mRNA, GLI element; actives raise or lower the signal. A digest of the protocol: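 Transiently transfected HepG2 cells report endogenous transcription factor activity via cis-element-driven reporter units. After 24 h compound exposure, reporter mRNA was measured by RT-PCR with capillary electrophoresis; bidirectional fitting against DMSO baseline.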

Each structure is given as a SMILES string. The source made the active and inactive calls. How the source made its calls: active means hit-call score of the fitted dose curve at least 0.9, where 1 is the maximum; inactive means score below 0.9.

Sequence of Transcription factor E2F1 (Homo sapiens) (Q01094 whole entry, looked up): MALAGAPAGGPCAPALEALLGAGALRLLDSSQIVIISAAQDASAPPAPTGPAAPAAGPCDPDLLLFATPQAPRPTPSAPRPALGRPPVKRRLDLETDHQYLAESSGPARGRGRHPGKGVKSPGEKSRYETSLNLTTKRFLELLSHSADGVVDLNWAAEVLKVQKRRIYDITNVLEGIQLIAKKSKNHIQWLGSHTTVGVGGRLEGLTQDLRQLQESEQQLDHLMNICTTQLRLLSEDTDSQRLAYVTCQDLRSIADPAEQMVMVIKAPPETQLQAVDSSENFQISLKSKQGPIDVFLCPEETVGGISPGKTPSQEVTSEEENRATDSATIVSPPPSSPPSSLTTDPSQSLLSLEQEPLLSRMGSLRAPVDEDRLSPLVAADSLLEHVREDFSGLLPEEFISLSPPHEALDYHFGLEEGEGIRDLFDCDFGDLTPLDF
Sequence of Retinoic acid receptor alpha (Homo sapiens) (P10276 whole entry, looked up): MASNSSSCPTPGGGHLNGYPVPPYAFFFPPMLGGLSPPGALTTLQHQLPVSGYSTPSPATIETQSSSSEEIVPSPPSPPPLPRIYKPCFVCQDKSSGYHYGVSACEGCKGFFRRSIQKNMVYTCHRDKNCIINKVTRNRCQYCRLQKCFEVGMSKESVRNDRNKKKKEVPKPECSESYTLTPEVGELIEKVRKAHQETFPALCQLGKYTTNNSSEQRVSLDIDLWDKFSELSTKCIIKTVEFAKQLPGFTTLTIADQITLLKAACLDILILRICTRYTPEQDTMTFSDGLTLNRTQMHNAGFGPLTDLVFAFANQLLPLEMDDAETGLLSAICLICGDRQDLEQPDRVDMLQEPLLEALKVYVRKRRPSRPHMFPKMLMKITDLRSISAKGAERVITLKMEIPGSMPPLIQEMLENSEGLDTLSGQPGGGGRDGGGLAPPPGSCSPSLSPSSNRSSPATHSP
Sequence of CCAAT/enhancer-binding protein beta (Homo sapiens) (P17676 whole entry, looked up): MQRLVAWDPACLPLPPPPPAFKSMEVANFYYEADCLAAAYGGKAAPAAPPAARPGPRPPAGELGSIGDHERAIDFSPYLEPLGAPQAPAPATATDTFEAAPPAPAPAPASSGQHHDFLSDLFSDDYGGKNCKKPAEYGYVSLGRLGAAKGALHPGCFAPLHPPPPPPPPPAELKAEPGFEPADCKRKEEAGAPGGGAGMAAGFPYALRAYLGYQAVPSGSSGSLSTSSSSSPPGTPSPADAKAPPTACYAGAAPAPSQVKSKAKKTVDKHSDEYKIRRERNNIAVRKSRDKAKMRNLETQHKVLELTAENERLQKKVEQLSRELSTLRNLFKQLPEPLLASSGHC
Sequence of Hepatocyte nuclear factor 3-beta (Homo sapiens) (Q9Y261 whole entry, looked up): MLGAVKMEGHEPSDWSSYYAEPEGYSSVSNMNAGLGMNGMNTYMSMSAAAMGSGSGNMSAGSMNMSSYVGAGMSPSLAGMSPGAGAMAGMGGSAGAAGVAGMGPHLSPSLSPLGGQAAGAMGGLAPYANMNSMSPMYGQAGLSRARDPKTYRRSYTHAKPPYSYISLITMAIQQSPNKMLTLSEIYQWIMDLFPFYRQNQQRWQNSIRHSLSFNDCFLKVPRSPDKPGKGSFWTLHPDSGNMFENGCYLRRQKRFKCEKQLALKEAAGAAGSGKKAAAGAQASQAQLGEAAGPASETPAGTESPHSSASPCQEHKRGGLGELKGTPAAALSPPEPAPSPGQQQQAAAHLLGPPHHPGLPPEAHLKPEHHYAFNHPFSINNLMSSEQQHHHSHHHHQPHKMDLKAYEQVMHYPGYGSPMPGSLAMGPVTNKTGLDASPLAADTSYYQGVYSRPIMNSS

With `COc1c2ccoc2cc2oc(=O)ccc12`, the call in test [1], in test [2], in test [3], in test [4], in test [5] and in [6] was inactive. In addition, the molecule was called inactive in [7], in [8], in [9], in [10], in test [11] and in [12]. Moreover, the outcome in test [13], in test [14], in test [15], in [16], in test [17] and in [18] was inactive. The molecule was called inactive in [19] and in test [20].

The AC50 is the concentration giving half of the maximal activity seen. As for `O=C1CCCCCCCCCCCCCCCO1`, the molecule was called inactive in test [1], in test [2], in [6], in [7], in [8] and in test [9]. The molecule was called inactive in test [10], in test [11], in test [12], in test [13], in test [14] and in [15]. In addition, the call in [16], in [17], in [18], in test [19] and in test [20] was inactive. The AC50 was 72.9 µM (active) in test [3], 63.2 µM (active) in test [4] and 61.9 µM (active) in [5].

As to `O=C(Cl)c1cc(C(=O)Cl)cc(C(=O)Cl)c1`, the molecule was classed as inactive in test [1], in test [2], in test [3], in [4], in test [6] and in test [7]. Also, the result in [9], in test [10], in [12], in test [13], in test [14] and in test [15] was inactive. The outcome in test [16], in [17], in test [18], in test [19] and in test [20] was inactive. The AC50 in test [5] is 77.5 µM (active); in test [8], 125 µM (active); in test [11], 138 µM (active).
